# Inconclusive results are not listed. Values without a mark were called inactive. Active and inactive are the calls of the source. Calls come from the whole dose curve; as a rule, active = well fitted inhibition curve with a large enough effect; inconclusive = small, poorly fitted or top-dose-only effect, or effect the other way; inactive = flat fitted curve, though single readings scatter.
# Biological target: Thyroid hormone receptor beta (Homo sapiens) (UniProt P10828)
# Assay: Concentration Response Confirmation Assay for Inhibitors of the Interaction of Thyroid Hormone Receptor and Steroid Receptor Coregulator 2, Fluorescein Fluoroprobe
# Details: TRbeta LBD / fluorescein-SRC2 peptide, fluorescence polarization, 5 h; series mostly up to 92.2 µM
# Outline: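 Fluorescence polarization with 0.6 uM TRbeta ligand-binding domain and 20 nM fluorescein-SRC2 peptide in Tris buffer containing 1 uM T3 and 5% DMSO. Read after 5 h at ambient temperature (ex 480/em 535); data normalized to unbound and bound controls, giving concentration-response potencies.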
# Sequence of Thyroid hormone receptor beta (Homo sapiens) (P10828 whole entry, looked up): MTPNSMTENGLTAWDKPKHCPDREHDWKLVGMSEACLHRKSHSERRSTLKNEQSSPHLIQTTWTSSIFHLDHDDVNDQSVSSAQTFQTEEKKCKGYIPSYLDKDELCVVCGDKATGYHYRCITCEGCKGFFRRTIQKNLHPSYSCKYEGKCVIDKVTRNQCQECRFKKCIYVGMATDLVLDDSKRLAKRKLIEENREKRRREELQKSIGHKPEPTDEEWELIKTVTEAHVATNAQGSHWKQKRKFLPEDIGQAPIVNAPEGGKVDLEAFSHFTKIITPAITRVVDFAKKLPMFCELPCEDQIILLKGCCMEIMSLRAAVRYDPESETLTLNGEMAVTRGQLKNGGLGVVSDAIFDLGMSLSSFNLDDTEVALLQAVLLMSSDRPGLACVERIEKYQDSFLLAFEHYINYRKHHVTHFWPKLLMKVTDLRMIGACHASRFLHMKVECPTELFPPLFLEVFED
SMILES,"activity, negative = inhibition",Potency
CC1(C)C(N(O)C(=O)Nc2ccc(Cl)cc2)N(c2ccc(Cl)cc2)C(=O)N1CC(=O)NN (centres undefined),-8.24% [at 11.6 µM],
O=c1[nH]c(Nc2ccccc2)cc2ccccc12,,25.1 µM (active)
C=CC(=O)OCCOc1ccccc1,,50.1 µM (active)
CCOc1ccc(C2=Cc3cc(OC)c(OC)cc3C(=C(Cl)Cl)O2)cc1,,inactive
COc1cc(NC(C)CCCN)c2ncccc2c1 (centres undefined),,inactive
CS(=O)(=O)c1ccc(C(=O)OCC(=O)NC(=O)C2CCCCC2)cc1[N+](=O)[O-],,5.01 µM (active)
Cc1cccc(S(=O)(=O)c2cn(Cc3ccccc3)c3cc(N4CCC(C)CC4)c(F)cc3c2=O)c1,,inactive
C/C(=C\C(=O)c1ccccc1)Nc1ccc(O)cc1,-2.06% [at 11.6 µM],
Cn1cc[nH]c1=S,,inactive

# Source: PubChem BioAssay AID1570 (National Center for Advancing Translational Sciences (NCATS), 2009)
